# Data from PubChem BioAssay (Tox21).
# Inconclusive results are not listed. Values without a mark were called inactive. Active and inactive are the calls of the source. Calls follow the shape of the dose curve; as a rule, active = well fitted inhibition curve with a large enough effect in the repeat runs; inconclusive = weak or mixed curves; inactive = no such curve, though single readings can be large or run the other way.
# Target: Cytochrome P450 3A4 (Homo sapiens) (UniProt P08684)
# Experiment: Cytochrome P450 Family 3 Subfamily A Member 4 (CYP3A4) small molecule antagonists: luciferase reporter qHTS assay (AID 1671201); also: nearly all actives have a fitted effect of over 50% in size
# Conditions: P450-Glo CYP3A4 enzyme, luciferin luminescence, 1 h; series mostly up to 115 µM; activity change, negative = inhibition: at the top concentration
# Procedure, shortened: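 Setup: enzyme-substrate mix, compound pin transfer, 10 min RT. Reaction: NADPH regeneration solution, 1 h RT. Readout: detection reagent stops turnover, luminescence measured after 20 min, expressed in relative luminescence units.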
# % is scaled to controls: 0 for no effect and ±100 for the full control effect; potency is read from the fitted curve at half-maximal effect.
# Cytochrome P450 3A4 (Homo sapiens), sequence (P08684 whole entry, looked up): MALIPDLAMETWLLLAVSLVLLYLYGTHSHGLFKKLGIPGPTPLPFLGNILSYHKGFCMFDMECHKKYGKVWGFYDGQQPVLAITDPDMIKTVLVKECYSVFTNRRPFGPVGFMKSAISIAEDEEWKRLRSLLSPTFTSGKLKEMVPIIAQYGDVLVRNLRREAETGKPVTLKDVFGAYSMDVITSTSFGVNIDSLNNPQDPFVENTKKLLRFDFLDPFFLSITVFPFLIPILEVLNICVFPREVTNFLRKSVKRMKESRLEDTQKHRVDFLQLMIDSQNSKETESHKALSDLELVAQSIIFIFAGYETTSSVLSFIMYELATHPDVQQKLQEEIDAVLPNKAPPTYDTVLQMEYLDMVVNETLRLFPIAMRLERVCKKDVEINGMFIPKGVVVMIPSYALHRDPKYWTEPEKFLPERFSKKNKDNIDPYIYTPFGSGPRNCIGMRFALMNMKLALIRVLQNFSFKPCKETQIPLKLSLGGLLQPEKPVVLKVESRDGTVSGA
Structure (SMILES),Potency,"activity change, negative = inhibition"
CC(Cc1ccc(O)c(O)c1)C(C)Cc1ccc(O)c(O)c1 (configuration not stated),35.6 µM (active),–
NC(=O)c1ccccc1Cl,–,-23%
CCN(CC)c1ccc(C=O)c(O)c1,–,-23.5%
O=C1OC2(c3ccccc31)c1ccc(O)c(Br)c1Oc1c2ccc(O)c1Br,–,34.9%
C=CC(=O)OCCOC1C2CCC1C1CC=CC12 (configuration not stated),–,-3.35% [at 23.6 µM]
C1=CCCC1,–,4%
C/C(=C\c1ccc(C(=O)O)cc1)c1ccc2c(c1)C(C)(C)CCC2(C)C,–,8.87% [at 52.9 µM]
Cc1ccc2nc(-c3ccc(N)cc3)sc2c1S(=O)(=O)O,–,-24.3% [at 52.9 µM]
O=C1CCC(=O)N1,–,-11.5%
CCCCCc1ccc(O)cc1,–,-15.4%
c1ccc(-c2ccccc2-c2ccccc2)cc1,–,160%
CCOC(=O)[C@H](C)O,–,0.937%
CCCCC/C=C\C=C\C(=O)OCC,16.6 µM (active),–
C[C@H]1O[C@@H](O[C@H]2CC[C@@]3(C)[C@H](CC[C@@H]4[C@@H]3C[C@@H](O)[C@]3(C)[C@@H](C5=CC(=O)OC5)CC[C@]43O)C2)C[C@H](O)[C@@H]1O[C@H]1C[C@H](O)[C@H](O[C@H]2C[C@H](O)[C@H](O[C@@H]3O[C@H](CO)[C@@H](O)[C@H](O)[C@H]3O)[C@@H](C)O2)[C@@H](C)O1,–,11.3% [at 52.9 µM]
CCc1c(C)cc(N)c(CC)c1N,15.9 µM (active),–
CN[C@H]1CC[C@@H](c2ccc(Cl)c(Cl)c2)c2ccc(S(N)(=O)=O)cc21,28.3 µM (active),–
CCCCCCCCOC(=O)c1cc(O)c(O)c(O)c1,35.6 µM (active),–
C=COCCCC,–,1.57%
CCCCCCCCc1ccc(Nc2ccc(CCCCCCCC)cc2)cc1,–,-25.2% [at 52.9 µM]

Structure (SMILES),Potency,"activity change, negative = inhibition"
CCn1c2ccccc2c2ccccc21,–,-19.7%
CN1CCN(c2ccccc2/C=C2\SCCN(c3ccc(Cl)c(Cl)c3)C2=O)CC1,3.99 µM (active),–
Cn1ccnc1,–,-5.79%
CCCCCCCCCC[N+](C)(CCCCCCCCCC)CCC[Si](OC)(OC)OC,28.3 µM (active),–
SC1CCCCC1,–,1.49%
Nc1ccc2c(S(=O)(=O)O)cccc2c1S(=O)(=O)O,–,-1.74% [at 52.9 µM]
CC/C=C(\C)C=O,–,1.07%
CCCCCCCCCCCCCCCCC(C(=O)O)C(O)(CC(=O)O)C(=O)O (configuration not stated),–,45.7% [at 52.9 µM]
c1ccc2c(c1)-c1ccc3ccc4cccc5cc-2c1c3c45,–,-18.2% [at 52.9 µM]
O=C(O)CN(CCCN(CC(=O)O)CC(=O)O)CC(=O)O,–,-1.42% [at 23.6 µM]
ClC(c1ccccc1)(c1ccccc1)c1ccccc1,–,11.3%
CCOC=C(C(=O)OCC)C(=O)OCC,–,1.59%
CC(CC(C)(C)C)CC(C)(C)CC(C)(C)C (configuration not stated),–,2.19% [at 52.9 µM]
O=C(CCCCCCCCc1cccnc1)N1CCC(C=C(c2ccccc2)c2ccccc2)CC1,0.399 µM (active),–
C=C1C(CCl)(CCl)C2(Cl)C(Cl)C(Cl)C1(Cl)C2(Cl)Cl (configuration not stated),0.991 µM (active),–
Cc1cc(Br)ccc1NC(=O)CCl,–,1.11%
CC/C=C\C/C=C\C/C=C\CCCCCCCC(=O)OC,20 µM (active),–
Cc1ccc(Cl)c(N)c1Cl,–,-0.511%
